GCN5L2 inh-1: blocks human GCN5L2 histone acetyltransferase; hit rate 0.21% among 390,000; GCN5L2 HAT assay, ThioGlo1 CoA-SH fluorescence; AID 504327; Q92830; Potency, µM (highest dose often 58.9 µM), for inactives: top-dose activity change, negative = inhibition, usual class: inhibitors; note: potency is the fitted concentration of half-maximal effect; % is set by controls: 0 for no effect and ±100 for the full control effect
Target sequence (Q92830 whole entry, looked up): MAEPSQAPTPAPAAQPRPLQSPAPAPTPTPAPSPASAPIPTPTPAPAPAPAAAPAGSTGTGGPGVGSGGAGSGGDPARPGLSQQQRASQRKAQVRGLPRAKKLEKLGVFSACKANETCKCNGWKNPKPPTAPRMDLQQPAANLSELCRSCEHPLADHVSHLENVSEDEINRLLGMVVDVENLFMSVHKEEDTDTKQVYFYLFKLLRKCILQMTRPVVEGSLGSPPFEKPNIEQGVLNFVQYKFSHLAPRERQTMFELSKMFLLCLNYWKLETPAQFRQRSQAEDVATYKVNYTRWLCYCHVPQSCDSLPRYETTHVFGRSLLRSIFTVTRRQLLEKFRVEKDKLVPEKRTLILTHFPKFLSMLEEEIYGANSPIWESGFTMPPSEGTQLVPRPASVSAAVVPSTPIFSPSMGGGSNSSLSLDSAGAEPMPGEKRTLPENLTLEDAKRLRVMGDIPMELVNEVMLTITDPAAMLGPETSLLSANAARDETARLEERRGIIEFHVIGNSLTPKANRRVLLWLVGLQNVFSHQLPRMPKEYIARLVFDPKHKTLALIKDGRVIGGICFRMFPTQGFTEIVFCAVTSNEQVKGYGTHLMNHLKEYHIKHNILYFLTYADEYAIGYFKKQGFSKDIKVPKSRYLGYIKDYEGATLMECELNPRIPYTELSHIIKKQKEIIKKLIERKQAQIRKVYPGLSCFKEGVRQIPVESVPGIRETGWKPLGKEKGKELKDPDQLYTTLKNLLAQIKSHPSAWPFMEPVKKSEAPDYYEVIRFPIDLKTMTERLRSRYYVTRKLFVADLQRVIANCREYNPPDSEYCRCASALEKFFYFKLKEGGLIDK
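Fluorescence readout, Ex340nm/Em540nm: ThioGlo1 (50uM final) reacts with free CoA thiol released as 20nM GCN5L2 acetylates H3(1-25) peptide (75uM) using acetyl-CoA (70uM). Compound and enzyme sat 15 min beforehand; 20 min room-temperature reaction.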
BLM helicase inh: Bloom syndrome helicase (human) inhibition; recombinant BLM DNA unwinding, fluorescence dequenching; Potency, µM (titrated, usually from 56.1 µM), for the others: top-dose activity change, negative = inhibition, actives largely listed as inhibitors; hit rate 0.2% among 350,000;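 note: potency is the fitted concentration of half-maximal effect; plate controls were vehicle for no effect and no enzyme for full effect; nearly all actives have a fitted effect of over 35% in size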
TDP1 block: blocks human tyrosyl-DNA phosphodiesterase 1; recombinant TDP1, AlphaScreen DNA substrate cleavage; Potency, µM (series often up to 130 µM), inactives show at the highest dose activity change, negative = inhibition, hits mostly inhibitors; hit rate 0.28% among 350,000; note: potency is the fitted concentration of half-maximal effect; % is set by controls: 0 for no effect and ±100 for the full control effect; nearly all actives have a fitted effect of over 40% in size
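Recombinant E. coli-expressed Tdp1 (1 nM) preincubated with compound 15 min at RT, then 5'-biotin/3'-phosphotyrosine-FITC DNA substrate (15 nM) added for 5 min. AlphaScreen beads (10 ug/ml) added, 10 min RT; tyrosine-FITC cleavage read as signal loss.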
RECQ1 inh-1: inhibitors of human RECQ1 DNA helicase; P46063; hit rate 0.54% among 240,000; Potency, µM (series often up to 57.3 µM), inactives show top-dose activity, negative = inhibition, actives largely listed as inhibitors; RECQ1 DNA unwinding, red fluorescence kinetic read;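 note: potency is the fitted concentration of half-maximal effect; plate controls were vehicle for no effect and no enzyme for full effect; nearly all actives have a fitted effect of over 30% in size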
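RECQ1T1 50 nM; forked duplex (20 bp + 30-nt ss tails) 200 nM, ATP 2 mM final; pH 8.0, 2 mM MgCl2, 2.5 ug/ml poly(dI-dC); 15 min compound preincubation; discontinuous kinetic read over 2 h at RT.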
RGS4 inh: inhibitors of human regulator of G protein signaling 4; Transcreener GDP fluorescence polarization, RGS4-accelerated GTP hydrolysis; Potency, µM (series often up to 114 µM), for the others: at the top dose activity change, negative = inhibition, hits mostly inhibitors; hit rate 0.039% among 390,000; AID 504845; note: potency is the fitted concentration of half-maximal effect; % is set by controls: 0 for no effect and ±100 for the full control effect; nearly all actives have a fitted effect of over 75% in size
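MLSMR compounds (23 nl, pin-transferred) preincubated 10 min at room temperature with a 500nM (2x) first reagent, then RGS4 at 900nM (2x) plus Transcreener GDP mix added; fluorescence polarization (620/688 nm) read before and after 90 min at 30 °C.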
APE1 inh: blocks human APE1 abasic DNA cleavage | Potency, µM (series often up to 65.8 µM), inactives show at the top dose activity change, negative = inhibition, hits mostly inhibitors | P27695 | recombinant APE1, TAMRA/BHQ-2 abasic DNA cleavage fluorescence | AID 2517 | hit rate 0.35% among 350,000;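 note: potency is the fitted concentration of half-maximal effect; plate controls were vehicle for no effect and reference inhibitor for full effect; nearly all actives have a fitted effect of over 55% in size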
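Enzyme (0.75 nM final) and test compound are incubated 15 min at room temperature before adding 50 nM quenched THF abasic-site duplex. Cleavage dequenches TAMRA, followed at 525/598 nm over three reads one minute apart.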
RECQ1 conf: confirmation of human RECQ1 helicase inhibitors. Potency, µM (top dose mostly 229 µM), for inactives: at the top dose activity change, negative = inhibition, usual class: inhibitors. RECQ1 helicase DNA unwinding, fluorescence. shares compounds with RECQ1 inh-1. hit rate 28% among 610; note: potency is the fitted concentration of half-maximal effect; % is set by controls: 0 for no effect and ±100 for the full control effect; nearly all actives have a fitted effect of over 45% in size
RECQ1 ADP FP: counter-screen for RECQ1 inhibitors: ADP displacement; Potency, µM (top dose mostly 228 µM), without a hit: top-dose activity change, negative = inhibition, hits mostly inhibitors; ADP fluorescence polarization displacement counterscreen; AID 2711; shares compounds with RECQ1 inh-1; hit rate 27% among 530; note: potency is the fitted concentration of half-maximal effect; % is set by controls: 0 for no effect and ±100 for the full control effect; nearly all actives have a fitted effect of over 45% in size
RECQ1 inh-2: blocks human RECQ1 DNA unwinding; shares compounds with RECQ1 inh-1; recombinant RECQ1 DNA unwinding, red fluorescence; Potency, µM (highest dose often 119 µM), for the others: at the top dose activity, negative = inhibition, usual class: inhibitors; hit rate 15% among 1,100; note: potency is the fitted concentration of half-maximal effect; % is set by controls: 0 for no effect and ±100 for the full control effect; nearly all actives have a fitted effect of over 50% in size
GCN5L2 inh-2: confirmation of human GCN5L2 histone acetyltransferase inhibitors. shares compounds with GCN5L2 inh-1. GCN5L2 HAT, ThioGlo1 CoA fluorescence, 20 min. Potency, µM, hits mostly inhibitors. hit rate 70% among 140
Starred values were filed as active, the others as inactive; i = inactive; ? = inconclusive; · = not tested or not shown; [ ] = another dose, or the depositor's remark. Shown are actives, neighbours in structure and some others; about 0.87% of the full set was active somewhere. Calls come from the whole dose curve; as a rule, active = well fitted curve in the direction sought with a large enough effect; inconclusive = small, poorly fitted or top-dose-only effect, or another doubt; inactive = no such curve, though single readings can be large; an effect the other way counts as inactive or inconclusive.

SMILES | GCN5L2 inh-1 | BLM helicase inh | TDP1 block | RECQ1 inh-1 | RGS4 inh | APE1 inh | GCN5L2 inh-2 | others
CCN(CC(=O)Nc1c(F)cccc1F)C(=O)/C=C/c1ccc2ccccc2n1 | ? | · | · | · | ? | 1.7µM* | 23*
CC(=O)OC1CC(C)OC(C)O1 (stereo not drawn) | · | · | 5% | -5% | · | 3% | ·
COc1ccc2cc(-c3cc(C(=O)O)c4ccccc4n3)ccc2c1 | ? | 6% | 0% | -1% | 3% | 0% | ?
O=C(O)c1cc(-c2ccc(-c3ccc(F)cc3)o2)nc2ccccc12 | ? | -7% | -3% | · | ? | 9% | 20*
COc1ccc(-c2c(O)c3cc(O)cc(O)c3oc2=O)cc1 | -1% | -11% | 11% | -7% | · | -9% | ·
O=C(Cn1c(=O)n(Cc2ccco2)c(=O)c2c3c(sc21)CCCC3)Nc1ccccc1 | -8% | -14% | 2% | -14% | -31%[11.4 µM] | -3% | ·
C[C@H]1[C@@H](OC(=O)CCC(=O)O)OC2OC3(C)CC[C@H]4[C@H](C)CC[C@@H]1[C@@]24OO3 (stereo partly drawn) | 4% | 2% | · | · | · | · | ·
COc1ccc(-c2nn(-c3ccccc3)cc2/C=N/NC(=O)c2ccc(Br)o2)cc1 | 25µM* | -6% | 3% | ? | -2%[11.4 µM] | -1% | 9.1*
O=C(N/N=C/c1ccc(-c2ccc(S(=O)(=O)Nc3ncccn3)cc2)o1)c1cc2ccccc2cc1O | ? | ? | · | 3.5µM* | ? | ? | ? | RECQ1 conf=45µM*;RECQ1 ADP FP=-12%[91.9 µM]
Oc1cccc(/C=N/NC(=S)Nc2cccnc2)c1O | -1% | -20% | 0% | ? | -36% | ? | ·
COc1cccc(=O)c2c(C)n(-c3ccc(C(=O)O)cc3)c(C)c12 | -5% | 2% | ? | ? | -32% | ? | · | RECQ1 inh-2=?
CC(=O)c1cccc(S(=O)(=O)N2CCCC(c3nc(-c4ccc(C)o4)no3)C2)c1 (stereo not drawn) | -19% | -4% | 7% | ? | -3% | 0% | · | RECQ1 inh-2=-28%
COc1cc(/C=C(\C#N)C(=O)NCCc2ccccc2)cc(OC)c1O | -11% | 1% | -5% | i | -31% | 16% | ·
Nc1ccc2nn(-c3cccc4ccccc34)nc2c1 | ? | -14% | -1% | 7% | 5%[11.4 µM] | -1% | 23*
CCCCC1=CC2=CC(=O)C(C)(OC(=O)C3CCCC3)C(=O)C2=CO1 (stereo not drawn) | -4% | 0% | 4% | ? | -26% | 1% | · | RECQ1 inh-2=79µM*
O=C1CCC(C(=O)Nc2cccc(S(=O)(=O)Nc3ccccc3F)c2)=NN1 | ? | · | 1% | · | -118% | 27% | 11*
O=c1[nH]c(Nc2ccccc2)cc2ccccc12 | -12% | 3% | 11% | ? | -47% | ? | · | RECQ1 inh-2=?
Cc1ccc(NS(=O)(=O)c2cc3c(cc2N(C)C)CCC(=O)N3)cc1C | · | · | 0% | · | · | · | ·
O=C(c1ccccc1)N1N=C(C(F)(F)F)CC1(O)c1ccccc1 (stereo not drawn) | -7% | -12% | · | · | 24% | 47% | ·
CC(NC(=O)c1sc2cc([N+](=O)[O-])ccc2c1Cl)C(C)(C)C (stereo not drawn) | ? | -2% | 5% | -9% | ? | -1% | 3.6*
CCN(CC)c1ccc2cc(NC(=O)CCC(=O)O)c(=O)oc2c1 | 20µM* | 2% | 5% | -2% | 5% | 2% | 32*
Cc1ccc(C2=NOC(=O)/C2=C\C=C\c2ccccc2)cc1 | 25µM* | -21% | 6% | 3% | -137% | -8% | ?
Cc1ccc(Nc2nc(N3CCOCC3)nc(N3CCOCC3)n2)cc1 | 0% | -5% | 0% | -6% | 15% | 0% | ·
O=C(CSc1nnc(-c2ccco2)c(-c2ccco2)n1)Nc1ccccc1 | ? | 14µM* | · | 10µM* | ? | 14µM* | 26* | RECQ1 inh-2=-26%
CC1(C)CC2CC(C)(CN2S(=O)(=O)c2ccc(C(=O)Nc3cc(S(=O)(=O)N4CCOCC4)ccc3Cl)cc2)C1 (stereo not drawn) | -4% | -7% | -3% | -9% | 4% | ? | · | RECQ1 conf=0%;RECQ1 ADP FP=8%
SMILES | GCN5L2 inh-1 | BLM helicase inh | TDP1 block | RECQ1 inh-1 | RGS4 inh | APE1 inh | GCN5L2 inh-2 | others
C=CCNc1oc(-c2cccc(Br)c2)nc1C#N | · | · | · | · | · | -2% | ·
O=C(Nn1c(C2CCCCC2)nc2ccccc2c1=O)c1ccc(Cl)c([N+](=O)[O-])c1 | -4% | -4% | 6% | 0% | 11% | -8% | ·
Cc1c2cnn(CC(=O)Nc3c(F)c(F)cc(F)c3F)c(=O)c2c(C)n1Cc1ccccc1F | 13µM* | ? | -13% | 25µM* | -42% | ? | 20* | RECQ1 inh-2=?
Cc1cc(C)cc(OCC(=O)Nc2nonc2NC(=O)COc2cc(C)cc(C)c2)c1 | -20% | -4% | 2% | ? | -2% | 4% | · | RECQ1 inh-2=-1%
O=C(O)Cc1cccc(OCCCN(Cc2cccc(C(F)(F)F)c2Cl)CC(c2ccccc2)c2ccccc2)c1 | 11µM* | ? | -7% | ? | · | -16% | · | RECQ1 inh-2=25µM*
CC(=O)N[C@@H](CSC(=O)[C@]1([C@@H](O)C(C)C)NC(=O)[C@H](C)[C@@H]1O)C(=O)O | 5%[12.7 µM] | 5%[12.4 µM] | -3%[21 µM] | i[11.5 µM] | · | -7%[12.4 µM] | ·
Cc1ccc(NS(=O)(=O)c2cc3c(cc2C)OCC(=O)N3)cc1C | · | · | 1% | · | · | · | ·
